Experimental findings from PubChem BioAssay AID485313 (National Center for Advancing Translational Sciences (NCATS), 2010) are described below.

About 7,600 (2.4%) of roughly 320,000 compounds were called active. Inconclusive results (about 3%) are left out. Calls follow the shape of the dose curve; as a rule, active = well fitted activation curve with a large enough effect; inconclusive = small, poorly fitted or top-dose-only effect; inactive = no such curve, though single readings can be large or run the other way. What follows is part of a selection rich in actives, with near analogues and random picks from the rest. Where a call stands in place of a potency, no number is given.
Potency is read from the fitted curve at half-maximal effect.

This experiment in a line: qHTS Assay for NPC1 Promoter Activators. Also: nearly all actives have a fitted effect of over 60% in size. The conditions noted are these: Huh7 NPC1 promoter luciferase reporter, 24 h; series mostly up to 9.22 µM. In outline: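 Luminescence from an NPC1 promoter-driven luciferase reporter in stably transfected Huh7 cells was measured after 24 h compound treatment at 37 °C, followed by 10 min ambient incubation with luciferase detection reagent.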
For orientation: In qHTS, concentration-response curves come from the screen itself.
On to `Cc1ccc(CN2CC(C(=O)NNC(=O)Cn3ccc(C(F)(F)F)n3)CC2=O)cc1` (stereo unspecified), for which the Potency result is “inactive”. With `COc1ccc(S(=O)(=O)Nc2ccc3cn[nH]c3c2)cc1[N+](=O)[O-]` the entry was “inactive”. Take `CCN(CC(=O)NCCc1ccccc1)S(=O)(=O)c1ccc(C)cc1`: the Potency result is “inactive”. With `c1ccc(-n2ncc3c2ncn2c(C4CCCCC4)nnc32)cc1` the figure was 3.98 µM (active). With `Cc1ccc(NC(=O)CN(C)C(=O)COC(=O)c2nccnc2N)cc1` the entry was “inactive”; with `CC(=O)c1sc(N)nc1C`, “inactive”; with `OCCN1CCN(C(=S)c2ccc(-c3ccccc3)cc2)CC1`, “inactive”. The result for `Cc1cc(C(=O)COC(=O)CCCN2C(=O)c3ccccc3C2=O)c(C)n1C` reads “inactive”. For the molecule `CCOC(=O)N1CCN(Cc2nc(N)nc(Nc3ccc(C)cc3)n2)CC1`, the Potency entry was “inactive”.

Consider `COC(=O)c1cc(NC(=O)C2C3C=CC(C3)C2C(=O)O)cc(C(=O)OC)c1` (stereo unspecified), for which the Potency entry is “inactive”.

In the case of `O=C(Nc1cccc(NC(=O)c2ccco2)c1)c1cnccn1`, the Potency entry was “inactive”. As to `O=C(NCC1CCC(C(=O)O)CC1)OCc1ccccc1` (stereo unspecified), the Potency result was “inactive”. The result for `COC(=O)c1cc(OC)c(OC)cc1NC(=O)CSc1ccc(C)cc1` reads “inactive”. With `COc1ccc(-c2nnc3ccc(SCc4ccccc4)nn23)cc1` the entry was “inactive”; with `CC(C)(C)OC(=O)N/N=C/c1ccc(C(=O)O)cc1`, “inactive”; with `Cc1cccc(Nc2nnc(SCC(=O)c3c(N)n(C4CC4)c(=O)[nH]c3=O)s2)c1C`, “inactive”. With `CC(=O)c1cc(C#N)c(SCC(=O)C(C)(C)C)nc1C` the figure was 3.16 µM (active); with `CC1(C)CN(c2ccc(-c3ccnc4ncnn34)cc2)C1=O`, “inactive”; with `CCCN(CC(=O)NC(=O)NC1CCCCC1)CC(=O)Nc1cc(Cl)ccc1Cl`, “inactive”.

As for `c1ccc(-c2cc(-c3ccccc3)[nH]n2)cc1`, the Potency result was “inactive”.

In the case of `Cc1noc(C)c1S(=O)(=O)Nc1ccc(C(=O)N2CCN(c3ccc(F)cc3)CC2)cc1`, the Potency entry was “inactive”. With `COc1ccccc1N1CCN(C(=O)C2Cc3ccccc3CN2C(=O)c2ccco2)CC1` (stereo unspecified) the entry was “inactive”; with `CCCCc1ccc(NC(=S)N2CCCC(CO)C2)cc1` (stereo unspecified), 1.58 µM (active).

In the case of `O=C(Nc1ccccc1F)c1ccc2c(c1)OCO2`, the Potency was 3.98 µM (active). The result for `CC[C@@H]1Cc2cc(O)ccc2C2=C1c1ccc(O)cc1C[C@H]2CC` reads “inactive”; that for `CCCCN(C(=O)C1=NN(c2cc(C)ccc2C)C(=O)CC1)c1c(N)n(CCC)c(=O)[nH]c1=O`, “inactive”. Regarding `Cc1ccc(-n2nc3ccc(NC(=O)/C=C/c4ccco4)cc3n2)cc1C`, the Potency entry was “inactive”. With `COc1ccc(F)cc1C(=O)COC(=O)c1n[nH]c(=O)c2ccccc12` the entry was “inactive”. The result for `O=C(Nc1ccccc1)c1cc2ccccc2[nH]1` reads 3.98 µM (active).

As to `O=C(CNC(=O)c1ccccc1F)c1ccc(Br)cc1`, the Potency was 0.398 µM (active). The result for `CC(=O)Oc1ccc(-c2cccc(C(=O)N3CCCCC3)c2)cc1` reads “inactive”.
